According to PubChem BioAssay (EPA / NIEHS):
Activity calls are given as the source filed them. Rule for the calls: active = hit-call score of the fitted dose curve at least 0.9, where 1 is the maximum; inactive = score below 0.9.

Tests used:
Details in all cases: mRNA level, 48 h; actives raise or lower the signal
[1] = read-out: Intercellular Adhesion Molecule 1 (ICAM1), ICAM1 (gene 3383); assay: LTEA_HepaRG_ICAM1: Life Technologies and Expression Analysis (LTEA) Assay for Intercellular Adhesion Molecule 1 (ICAM1) using HepaRG (AID 2283507)
Outline: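 ICAM1 transcript levels measured by qRT-PCR, normalized to three housekeeping genes (ACTB, GAPDH, POLR2A), after 48 h chemical exposure of HepaRG cells. Duplicate eight-point half-log series from 100 uM in 0.5% DMSO; gain or loss fitted against vehicle.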

[2] = read-out: Insulin-like growth factor-binding protein 1 (IGFBP1), IGFBP1 (gene 3484); assay: LTEA_HepaRG_IGFBP1: Life Technologies and Expression Analysis (LTEA) Assay for Insulin-like growth factor-binding protein 1 (IGFBP1) using HepaRG (AID 2283508)
Outline: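 Read-out is qRT-PCR transcript level normalized to three housekeeping genes, fitted in both directions against 0.5% DMSO. Differentiated HepaRG cells received eight half-log concentrations (top 100 uM) in duplicate for 48 h in serum-free induction medium.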

[3] = read-out: Interleukin 6 (IL6), IL6 (gene 3569); assay: LTEA_HepaRG_IL6: Life Technologies and Expression Analysis (LTEA) Assay for Interleukin 6 (IL6) using HepaRG (AID 2283509)
Outline: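 Changes in IL6 mRNA, up or down relative to 0.5% DMSO controls, were derived from concentration-response curves in human HepaRG cells treated for 48 h at up to 100 uM, with ACTB, GAPDH and POLR2A as normalizers.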

[4] = read-out: Interleukin 6 Receptor (IL6R), IL6R (gene 3570); assay: LTEA_HepaRG_IL6R: Life Technologies and Expression Analysis (LTEA) Assay for Interleukin 6 Receptor (IL6R) using HepaRG (AID 2283510);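 for AC50: differentiated human HepaRG liver cells in serum-free induction medium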
Outline: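 HepaRG, 48 h exposure, 8-pt half-log series, top 100 uM, 0.5% DMSO vehicle, duplicates. Read-out: TaqMan qRT-PCR of IL6R transcript, housekeeping-gene normalized. Gain or loss fitted relative to DMSO baseline.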

[5] = read-out: Potassium channel subfamily K member 1 (KCNK1), KCNK1 (gene 3775); assay: LTEA_HepaRG_KCNK1: Life Technologies and Expression Analysis (LTEA) Assay for Potassium channel subfamily K member 1 (KCNK1) using HepaRG (AID 2283511)
Outline: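 Human HepaRG cultures receive test chemicals for 48 h in 0.5% DMSO, top concentration 100 uM with half-log dilutions. Induction or suppression of KCNK1 mRNA relative to DMSO is derived by bidirectional fitting of qRT-PCR data.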

[6] = read-out: Keratin 19 (KRT19), KRT19 (gene 3880); assay: LTEA_HepaRG_KRT19: Life Technologies and Expression Analysis (LTEA) Assay for Keratin 19 (KRT19) using HepaRG (AID 2283512)
Outline: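 KRT19 transcript measured by TaqMan qRT-PCR, referenced to three housekeeping genes, after HepaRG cells received test chemicals for 48 h. Eight half-log concentrations, top 100 uM, 0.5% DMSO vehicle; increases and decreases both fitted.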

[7] = read-out: JUN Transcription Factor, JUN (gene 3725); assay: LTEA_HepaRG_JUN: Life Technologies and Expression Analysis (LTEA) Assay for JUN Transcription Factor using HepaRG (AID 2283513)
Outline: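 HepaRG, 48 h exposure, 8-pt half-log series top 100 uM, 0.5% DMSO, duplicate. JUN mRNA by qRT-PCR (Fluidigm), housekeeping-normalized (ACTB/GAPDH/POLR2A); bidirectional curve fit vs DMSO baseline.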

[8] = read-out: Lipase C (LIPC), LIPC (gene 3990); assay: LTEA_HepaRG_LIPC: Life Technologies and Expression Analysis (LTEA) Assay for Lipase C (LIPC) using HepaRG (AID 2283514)
Outline: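 In this multiplexed gene-expression screen, human HepaRG cultures received test chemicals for 48 h across eight concentrations with 100 uM highest, in duplicate. Values reflect LIPC mRNA induction or suppression versus DMSO vehicle, from normalized qRT-PCR.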

[9] = read-out: Lipoprotein lipase (LPL), LPL (gene 4023); assay: LTEA_HepaRG_LPL: Life Technologies and Expression Analysis (LTEA) Assay for Lipoprotein lipase (LPL) using HepaRG (AID 2283515)
Outline: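 Concentration-response testing used half-log steps from 100 uM in 0.5% DMSO on human HepaRG cells, 48 h, duplicate wells. Phenobarbital 1 mM served as induction control; LPL mRNA was normalized to ACTB, GAPDH, POLR2A.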

[10] = read-out: MicroRNA 122 (MIR122), gene 406906; assay: LTEA_HepaRG_MIR122: Life Technologies and Expression Analysis (LTEA) Assay for MicroRNA 122 (MIR122) using HepaRG (AID 2283516); note: the transcript read is the microRNA miR-122
Outline: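 qRT-PCR read-out (TaqMan, Fluidigm array), normalized to three housekeeping genes; HepaRG cells dosed 48 h at 8 concentrations up to 100 uM in 0.5% DMSO, duplicate; gain or loss fitted against DMSO baseline.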

[11] = read-out: matrix metalloproteinase-10 (MMP10), MMP10 (gene 4319); assay: LTEA_HepaRG_MMP10: Life Technologies and Expression Analysis (LTEA) Assay for matrix metalloproteinase-10 (MMP10) using HepaRG (AID 2283517)
Outline: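 In differentiated HepaRG cultures kept in 0.5% DMSO, test chemicals act for 48 h over an eight-point range with a top dose of 100 uM. Expression is then quantified by TaqMan RT-PCR against ACTB, GAPDH and POLR2A.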

MYC, MYC (gene 4609) = assay: LTEA_HepaRG_MYC: Life Technologies and Expression Analysis (LTEA) Assay for MYC using HepaRG (AID 2283518)
Outline: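 MYC transcript changes, up or down relative to 0.5% DMSO, from TaqMan qRT-PCR normalized to three housekeeping genes. Human HepaRG cultures received chemicals for 48 h at eight half-log concentrations up to 100 uM, in duplicate.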

[12] = read-out: matrix metalloproteinase-3 (MMP3), MMP3 (gene 4314); assay: LTEA_HepaRG_MMP3: Life Technologies and Expression Analysis (LTEA) Assay for matrix metalloproteinase-3 (MMP3) using HepaRG (AID 2283519)
Outline: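 Human liver HepaRG cultures received chemicals (top concentration 100 uM, 0.5% DMSO) for 48 h in duplicate. MMP3 mRNA induction or loss was then assessed via TaqMan qRT-PCR with housekeeping-gene normalisation.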

[13] = read-out: Paternally Expressed 10 (PEG10), PEG10 (gene 23089); assay: LTEA_HepaRG_PEG10: Life Technologies and Expression Analysis (LTEA) Assay for Paternally Expressed 10 (PEG10) using HepaRG (AID 2283520);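 for AC50: PEG10 transcript by qRT-PCR normalised to ACTB GAPDH and POLR2A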
Outline: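 qRT-PCR read-out: PEG10 mRNA normalised to three housekeeping genes, fitted bidirectionally against 0.5% DMSO vehicle. HepaRG cells received test chemicals for 48 h in serum-free induction medium, 8 points, top 100 uM, half-log steps.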

[14] = read-out: Protein phosphatase 2A (PPP2R4), PTPA (gene 5524); assay: LTEA_HepaRG_PPP2R4: Life Technologies and Expression Analysis (LTEA) Assay for Protein phosphatase 2A (PPP2R4) using HepaRG (AID 2283522)
Outline: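 HepaRG, 48 h exposure, 8-pt half-log series from 100 uM, 0.5% DMSO vehicle, duplicates. Readout: PPP2R4 mRNA, Fluidigm qRT-PCR, housekeeping-normalized. Bidirectional curve fit vs DMSO baseline.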

[15] = read-out: Phosphatase and tensin (PTEN), PTEN (gene 5728); assay: LTEA_HepaRG_PTEN: Life Technologies and Expression Analysis (LTEA) Assay for Phosphatase and tensin (PTEN) using HepaRG (AID 2283523)
Outline: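 Expression of PTEN is quantified in the human liver line HepaRG following two days of dosing (top concentration 100 uM, half-log dilutions, 0.5% DMSO). Values derive from bidirectional curve fitting relative to DMSO controls.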

[16] = read-out: solute carrier (SLC22A1), SLC22A1 (gene 6580); assay: LTEA_HepaRG_SLC22A1: Life Technologies and Expression Analysis (LTEA) Assay for solute carrier (SLC22A1) using HepaRG (AID 2283524);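 for AC50: differentiated human HepaRG liver cells in serum-free induction medium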
Outline: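 Transcript induction or suppression of SLC22A1 in human HepaRG cultures is scored after 48 h chemical treatment, with DMSO (0.5%) as baseline for bidirectional fitting. Concentrations span eight half-log points topping at 100 uM.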

[17] = read-out: Pyruvate Dehydrogenase Kinase 4 (PDK4), PDK4 (gene 5166); assay: LTEA_HepaRG_PDK4: Life Technologies and Expression Analysis (LTEA) Assay for Pyruvate Dehydrogenase Kinase 4 (PDK4) using HepaRG (AID 2283525)
Outline: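 Eight-point, half-log concentration series (max 100 uM, 0.5% DMSO) applied to differentiated HepaRG cells for 48 h in duplicate. Endpoint: PDK4 mRNA induction or repression by qRT-PCR against DMSO baseline.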

[18] = read-out: Nuclear factor NF-kappa-B p105 subunit (Homo sapiens) (UniProt P19838); assay: LTEA_HepaRG_NFKB1: Life Technologies and Expression Analysis (LTEA) Assay for Nuclear Factor Kappa B Subunit 1 (NFKB1) using HepaRG (AID 2283521)
Outline: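 NFKB1 transcript was measured by TaqMan qRT-PCR on Fluidigm arrays, normalised to three housekeeping genes and fitted in both directions against 0.5% DMSO. HepaRG cells were dosed in duplicate for 48 h in serum-free induction medium, eight half-log steps from 100 uM.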

[19] = read-out: NAD(P)H dehydrogenase [quinone] 1 (NQO1), NQO1 (gene 1728); assay: LTEA_HepaRG_NQO1: Life Technologies and Expression Analysis (LTEA) Assay for NAD(P)H dehydrogenase [quinone] 1 (NQO1) using HepaRG (AID 2283526)
Outline: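 qRT-PCR read-out (Fluidigm TaqMan), normalized to three housekeeping genes, after 48 h chemical exposure of HepaRG cells. Concentrations: eight points, top 100 uM, half-log steps, 0.5% DMSO vehicle. Gain or loss of signal fitted relative to DMSO.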

Measured: AC50

Chain of Nuclear factor NF-kappa-B p105 subunit (Homo sapiens) (P19838 whole entry, looked up): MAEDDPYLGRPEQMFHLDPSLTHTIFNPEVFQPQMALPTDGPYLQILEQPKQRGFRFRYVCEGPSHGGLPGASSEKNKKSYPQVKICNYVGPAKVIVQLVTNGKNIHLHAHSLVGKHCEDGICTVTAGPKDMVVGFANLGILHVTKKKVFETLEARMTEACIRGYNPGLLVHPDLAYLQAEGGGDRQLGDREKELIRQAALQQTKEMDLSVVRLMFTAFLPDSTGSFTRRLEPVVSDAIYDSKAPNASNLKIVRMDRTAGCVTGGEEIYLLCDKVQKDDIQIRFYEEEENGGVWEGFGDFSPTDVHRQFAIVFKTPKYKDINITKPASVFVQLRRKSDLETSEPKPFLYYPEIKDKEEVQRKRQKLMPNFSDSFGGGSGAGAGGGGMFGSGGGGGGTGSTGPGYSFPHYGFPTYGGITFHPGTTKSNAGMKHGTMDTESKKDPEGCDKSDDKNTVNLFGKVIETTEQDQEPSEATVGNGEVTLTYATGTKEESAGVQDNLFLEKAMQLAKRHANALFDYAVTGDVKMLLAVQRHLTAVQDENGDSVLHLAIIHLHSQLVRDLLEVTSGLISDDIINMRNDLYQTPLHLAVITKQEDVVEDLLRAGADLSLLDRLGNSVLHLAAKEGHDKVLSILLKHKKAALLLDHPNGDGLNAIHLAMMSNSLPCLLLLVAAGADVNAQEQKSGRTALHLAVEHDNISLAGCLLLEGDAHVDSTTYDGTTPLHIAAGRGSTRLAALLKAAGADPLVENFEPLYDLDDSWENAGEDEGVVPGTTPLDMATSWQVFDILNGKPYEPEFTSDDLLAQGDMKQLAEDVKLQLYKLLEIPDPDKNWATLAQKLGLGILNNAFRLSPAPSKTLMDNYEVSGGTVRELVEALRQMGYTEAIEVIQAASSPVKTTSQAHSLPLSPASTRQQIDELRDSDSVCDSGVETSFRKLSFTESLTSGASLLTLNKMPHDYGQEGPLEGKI

C[C@]12CCC(=O)C=C1CC[C@@H]1[C@@H]2CC[C@@]2(C)[C@H]1CC[C@]2(C)O
inactive: [1] | [2] | [3] | [4] | [5] | [6] | [7] | [9] | [11] | MYC, MYC (gene 4609) | [14] | [15]
active: [8] 81.7 µM | [10] 45.8 µM | [12] 0.948 µM | [13] 2.07 µM | [16] 45.8 µM | [17] 45.8 µM

Cc1ccccc1O
inactive: [1] | [2] | [4] | [5] | [6] | [7] | [8] | [9] | [10] | [11] | MYC, MYC (gene 4609) | [12] | [13] | [18] | [14] | [15] | [16] | [17]

NS(=O)(=O)C(F)(F)C(F)(F)C(F)(F)C(F)(F)C(F)(F)C(F)(F)C(F)(F)C(F)(F)F
active: [2] 21.6 µM | [4] 30.2 µM | [6] 23.4 µM | [7] 37.2 µM | [8] 15.8 µM | [9] 70.8 µM | [10] 12.4 µM | [11] 33.9 µM | MYC, MYC (gene 4609) 26.8 µM | [12] 50 µM | [13] 5.02 µM | [18] 2.4 µM | [14] 24.4 µM | [15] 26.2 µM | [16] 9.51 µM
inactive: [1] | [5] | [17]

CCC(C)c1cc([N+](=O)[O-])cc([N+](=O)[O-])c1O (stereo not given)
active: [2] 4.09 µM | [3] 4.95 µM | [5] 27.5 µM | [6] 2.53 µM | [8] 1.83 µM | [9] 0.758 µM | [10] 2.73 µM | [11] 3.93 µM | MYC, MYC (gene 4609) 9.27 µM | [12] 2.23 µM | [13] 1.26 µM | [14] 1.25 µM | [15] 5.41 µM | [16] 1.74 µM
inactive: [1] | [4] | [7] | [18] | [17]

O=C(O)C(F)(F)C(F)(F)C(F)(F)C(F)(F)C(F)(F)F
inactive: [1] | [2] | [3] | [4] | [5] | [6] | [7] | [8] | [9] | [10] | [11] | MYC, MYC (gene 4609) | [12] | [13] | [14] | [15] | [16]
active: [17] 14.9 µM

ClC1=C(Cl)[C@]2(Cl)[C@@H]3[C@H]4C[C@H]([C@@H]5O[C@H]45)[C@@H]3[C@@]1(Cl)C2(Cl)Cl
inactive: [2] | [3] | [5] | [6] | [7] | [9] | [11] | [12] | [13] | [18] | [14] | [15] | [17] | [19]
active: [1] 9.92 µM | [4] 9.92 µM | [8] 50 µM | [10] 31.6 µM | MYC, MYC (gene 4609) 11 µM | [16] 31.7 µM

Cc1cc(O)ccc1Cl
inactive: [1] | [2] | [3] | [4] | [5] | [6] | [7] | [8] | [9] | [10] | [11] | MYC, MYC (gene 4609) | [12] | [13] | [18] | [14] | [15] | [16] | [17]
